In the library only some 11% were active in any assay of this set; here they are far more common.
L3MBTL1 inh – qHTS Assay for the Inhibitors of L3MBTL1. AlphaScreen L3MBTL1–H3K9me1 peptide binding. Potency, µM (top dose mostly 57.1 µM), without a hit: at the highest dose activity, negative = inhibition, usual class: inhibitors. actives 0.66% (n = 230,000). AID 485360, 2010; also: potency is read from the fitted curve at half-maximal effect; % is scaled to controls: 0 for no effect and ±100 for the full control effect; nearly all actives have a fitted effect of over 60% in size
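AlphaScreen proximity signal between nickel-chelate acceptor and streptavidin donor beads (final 10 ug/mL) reports binding of 50 nM L3MBTL1 to 75 nM biotin-H3 K9me1 peptide; complex incubated with compounds 30 min at room temperature; cefsulodin titration as control.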
G9a inh – qHTS Assay for Inhibitors of Histone Lysine Methyltransferase G9a; Histone-lysine N-methyltransferase EHMT2 (Homo sapiens), Q96KQ7; G9a H3K9 monomethylation, AlphaScreen, 2 h; Potency, µM (doses to about 102 µM), for inactives: at the top dose activity, negative = inhibition, actives largely listed as inhibitors; actives 8.8% (n = 350,000); also: potency is read from the fitted curve at half-maximal effect; % is scaled to controls: 0 for no effect and ±100 for the full control effect; nearly all actives have a fitted effect of over 75% in size
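Step 1: enzyme (final 20 nM) with compound, 15 min RT. Step 2: substrate peptide 500 nM and SAM 20 uM, 2 h RT. Step 3: anti-H3K9me1 antibody and AlphaScreen beads, 10 min, then plate read.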
BAZ2B inh – qHTS Assay for Inhibitors of BAZ2B | Bromodomain adjacent to zinc finger domain protein 2B (Homo sapiens), Q9UIF8 | AlphaScreen BAZ2B-H3K14Ac peptide displacement | Potency, µM (top dose mostly 114 µM), for the others: at the highest dose activity change, negative = inhibition, hits mostly inhibitors | actives 4.4% (n = 360,000) | AID 504333, 2011; also: potency is read from the fitted curve at half-maximal effect; % is scaled to controls: 0 for no effect and ±100 for the full control effect; nearly all actives have a fitted effect of over 60% in size
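Multi-concentration screen (max 110 uM) measuring displacement of acetylated histone H3 peptide from BAZ2B by AlphaScreen, using 50 nM protein, 50 nM peptide and 10 ug/mL streptavidin donor plus Ni-chelate acceptor beads.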
JMJD2A Tudor – qHTS Assay for Inhibitors of JMJD2A-Tudor Domain | Lysine-specific demethylase 4A (Homo sapiens), O75164 | AlphaScreen JMJD2A-Tudor / H3K4me3 peptide binding | Potency, µM (titrated, usually from 114 µM), for inactives: at the top dose activity change, negative = inhibition, most hits filed as inhibitors | actives 4.4% (n = 390,000); also: potency is read from the fitted curve at half-maximal effect; % is scaled to controls: 0 for no effect and ±100 for the full control effect; nearly all actives have a fitted effect of over 50% in size
HP1b binding inh – HTS for Inhibitors of HP1-beta Chromodomain Interactions with Methylated Histone Tails; AlphaScreen HP1-beta / biotin-H3K9me3 peptide binding; Potency, µM (top dose mostly 114 µM), for the others: at the highest dose activity change, negative = inhibition, most hits filed as inhibitors; actives 0.56% (n = 390,000); AID 540317, 2011; also: potency is read from the fitted curve at half-maximal effect; nearly all actives have a fitted effect of over 70% in size
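Compound inhibition of the preformed complex between 50 nM HP1-beta and 50 nM biotinylated H3K9me3 peptide was read by AlphaScreen. Buffer was PBS pH 7.4 with 0.01% Tween-20. Incubations ran 30 min at room temperature, with 10 ug/mL donor/acceptor beads.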
PI5P4K alpha inh – qHTS for Inhibitors of phosphatidylinositol 5-phosphate 4-kinase (PI5P4K). max response, %. actives 1.2% (n = 330,000). Phosphatidylinositol 5-phosphate 4-kinase type-2 alpha (Homo sapiens), P48426. PI5P4Kalpha enzyme, ADP-Glo luminescence, 60 min; stronger effect = lower value; active = max response of -50% or lower; inconclusive = between -30% and -50%; inactive = -30% or higher; also: value at the top dose of about 77 µM; % is scaled to controls: 0 for no effect and ±100 for the full control effect
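Controls without substrate or without enzyme flank wells where PI5P4Kalpha converts substrate using 5 microM ATP (final). Incubation lasts 60 minutes at room temperature; ADP formed is read by ADP-Glo luminescence.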
* = called active by the depositor; ? = inconclusive; . = no result given; ! = a repeat was not active; [ ] = remark or other dose. Unless noted, calls follow the shape of the dose curve; as a rule, active = well fitted inhibition curve with a large enough effect; inconclusive = small, poorly fitted or top-dose-only effect; inactive = no such curve, though single readings can be large or run the other way.

SMILES	L3MBTL1 inh	G9a inh	BAZ2B inh	JMJD2A Tudor	HP1b binding inh	PI5P4K alpha inh
CCNC(=O)NC1c2ccccc2CSc2ccccc21 (centres undefined)	.	.	.	-11%	-1%	-2
COc1ccc(Br)cc1CN1CCN(c2ncccn2)CC1	.	.	.	22µM*	?	4
O=C(CSc1nnnn1-c1ccccc1)NC1CCCc2ccccc21 (centres undefined)	-9%	35µM*	3%	14%	50%	0
CC(=O)c1c(C)nc(-c2ccc(Cl)cc2)nc1N	-10%	-46%	79µM*	-17%	24%	0
CCOC(=O)C1=C(CS(=O)(=O)c2ccc(F)cc2)NC(=O)NC1c1cc(OC)c(O)c(OC)c1 (centres undefined)	.	7%	1%	-4%	26%	-1
CCN(CC)CCNc1nc(-c2cccs2)c(CC(=O)O)s1	2%	8.9µM*	20µM*	5.6µM*	?	-4
Cc1ccc(C)c(NCC(=O)NNC(=S)Nc2ccccc2)c1	-22%	22µM*	-19%	-28%	19%	9
COc1ccc(NC(=S)Nc2ccccc2C(F)(F)F)cc1	3%[11.4 µM]	-32%	-25%	-3%	37%	-4
O=C1NC(=O)C([N+](=O)[O-])=C(O)C1=O	.	.	.	.	.	-65*
O=c1c2c3c(sc2nc(NCCO)n1-c1ccccc1)CCCC3	7%	-18%	-1%	-4%	38%	8
O=C(Nc1cc([N+](=O)[O-])ccc1N1CCOCC1)c1ccco1	12%	5%[12.7 µM]	-3%	-5%	31%	1
O=C(O)CP(=O)(O)O	-1%	13µM*!	?	?	15%	0
CCc1ccccc1NC(=O)C1COc2ccccc2C1 (centres undefined)	.	-1%[59 µM]	0%	-1%	26%[57 µM]	.
Cc1cc(C(=O)CSc2n[nH]c(N)n2)c(C)n1C1CC1	-6%	.	-36%	-34%	-14%	-16
COc1cccc(OCc2cc(/C=N/Nc3ccc(C(=O)O)cc3)ccc2OC)c1	?	?	56µM*	56µM*	16%	?
Cc1ccc(NC(=O)Cn2c(=O)n(CCCCC(=O)NCCc3ccc(Cl)cc3)c(=O)c3ccccc32)cc1	.	-1%[59 µM]	-2%	0%	44%	.
Cc1nc(CCNC(=O)CC2C(=O)NCCN2Cc2ccc(F)cc2)sc1C (centres undefined)	1%	56µM*	-2%	-16%	25%	2
CC(C)=CCC[C@](C)(O[C@@H]1O[C@H](CO)[C@@H](O)[C@H](O)[C@H]1O)[C@H]1CC[C@]2(C)[C@@H]1[C@H](O)C[C@@H]1[C@@]3(C)CC[C@H](O[C@@H]4O[C@H](CO)[C@@H](O)[C@H](O)[C@H]4O[C@@H]4O[C@H](CO)[C@@H](O)[C@H](O)[C@H]4O)C(C)(C)[C@@H]3[C@@H](O)C[C@]12C	.	31%[59 µM]	.	.	.	.
O=C(CCCCn1c(=S)[nH]c2ccsc2c1=O)NCc1ccc2c(c1)OCO2	14%	10µM*	?	-33%	17%	-30
COc1ccccc1CNC(=O)Nc1ccc2c(c1)N(C)C(=O)c1ccccc1S2	.	-46%[59 µM]	?	-35%	?	.
CCC(=O)N1CCc2cc(Br)cc(S(=O)(=O)NCCc3ccccc3)c21	.	10%[59 µM]	-1%	12%	33%	.
CCCOc1ccc(-c2csc3nc[nH]c(=O)c23)cc1	-5%	.	-2%	-9%	39%	-2
O=[N+]([O-])c1ccc2c(c1)/C(=N\O)c1ccccc1-2	4%	-6%	-15%	-23%	3%	-6
NCCCC[C@@H]1NC(=O)[C@H](CCC(=O)O)NC(=O)c2cc([N+](=O)[O-])cc(I)c2OCC[C@@H](C(N)=O)NC1=O	-11%	32µM*	?	?	-7%	-2
C/C=C/c1ccc(OCC(=O)OCc2csc(CC(=O)Nc3ccccc3C)n2)c(OC)c1	.	.	-8%	-10%	4%	-7
SMILES	L3MBTL1 inh	G9a inh	BAZ2B inh	JMJD2A Tudor	HP1b binding inh	PI5P4K alpha inh
Cn1c(=O)c2cc(C(=O)Nc3cccc(C#N)c3)sc2c2ccccc21	.	30%[59 µM]	.	-1%	61%	.
O=C(COCc1cc(-c2cccs2)on1)Nc1ccc(OC(F)(F)F)cc1	.	14%[59 µM]	5%	-5%	14%	.
Cc1ccccc1CN1C(=O)C(O)(CC(=O)c2cccc(Br)c2)c2ccccc21 (centres undefined)	.	13%[59 µM]	1%	-32%	39%	.
O=C1C(Nc2ccccc2)=C(NS(=O)(=O)c2ccccc2)C(=O)c2ccccc21	-14%	-8%[59 µM]	-13%	-5%	2%	-2
O=C(CSc1ncn[nH]1)N1N=C2/C(=C/c3ccco3)CCCC2C1c1ccco1 (centres undefined)	.	50µM*	?	56µM*	-25%	.
C/C(=N\NC(=O)c1cnccn1)c1ccc([N+](=O)[O-])cc1	-3%	10%	-4%	22µM*	14%	-1
Cc1[nH][nH]c(=O)c1C(c1ccc(-c2ccc(F)cc2)o1)c1c(C)[nH][nH]c1=O	?	25µM*	?	?	2%	4
CCOC(=O)c1sc2ncn(CC(=O)Nc3ccc(C)cc3Br)c(=O)c2c1C	.	0%[59 µM]	2%	-11%	29%	.
COc1cc(-c2nc3ccccc3nc2-c2ccc(O)c(OC)c2)ccc1O	-4%	.	-9%	-29%	3%	-1
COc1ccc(NC(=O)c2c(NCc3cccc(OC)c3)sc3c2CCC3)cc1	.	14µM*	-5%	-29%	-6%	.
Cc1cc(C(=S)N2CCOCC2)c(C)n1-c1ccc(F)cc1	-1%	.	45µM*	-16%	33%	0
Cc1nc2sc3c(c2c(=O)n1NC(=O)CCBr)CCCC3	-8%	50µM*	-18%	-11%	40%	-2
Cn1cnc(S(=O)(=O)N2CCC(C(=O)N3CCN(c4ccccc4F)CC3)CC2)c1	.	2%[12.7 µM]	-10%	2%	20%	.
Cc1ccc(CN2C(=O)c3ccccc3CC2(C)C(=O)NC2CCCCC2)cc1 (centres undefined)	.	4%[59 µM]	-7%	-3%	27%	.
CCN(CCNCC(O)COc1ccccc1C(C)C)c1cccc(C)c1 (centres undefined)	.	10µM*	28µM*	0.79µM*	?	21
COCC(C)NC(=O)NC(=O)c1ccc(Cl)cc1 (centres undefined)	4%	18%[59 µM]	9%	9%	30%	.
O=C(Nc1ccc(NC(=O)c2cc([N+](=O)[O-])ccc2N2CCOCC2)cc1)c1cccs1	-2%	28µM*	-27%	-22%	19%	-2
Cc1ccc(-n2ncc3c(NCCC4=CCCCC4)ncnc32)cc1C	.	-35%[59 µM]	3%	9%	28%	.
CN1C(=O)Cc2cc(S(=O)(=O)Nc3ccc(N4CCOCC4)cc3)ccc21	.	79µM*	-20%	-16%	7%	-1
